Test results as given in PubChem BioAssay (NCATS).
Inconclusive results are not listed. Active and inactive are the calls of the source. Unless noted, the call rests on the fitted dose curve; in most records, active means well fitted curve in the direction sought with a large enough effect; inconclusive means small, poorly fitted or top-dose-only effect, or another doubt; inactive means no such curve, though single readings can be large; an effect the other way counts as inactive or inconclusive.

Experiments:
[1] = qHTS for Hypoxia signaling pathway (HIF-1) antagonists against the NCATS CANVASS Library (AID 1347374)
How it was run: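 HRE-bla ME-180 cells in medium with 0.5% dialyzed FBS received compounds (11-point series) plus CoCl2 (60 uM addition stock) for 17 hrs at 37C. Beta-lactamase activity read with CCF4 (405 nm ex, 460/530 nm em); CellTiter-Glo viability measured in same wells.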

[2] = qHTS for Hypoxia signaling pathway (HIF-1) agonists against the NCATS CANVASS Library (AID 1347375)
How it was run: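 HRE-bla ME-180 cells (0.5% dialyzed FBS) were pre-incubated 5 hrs at 37C, then exposed to compounds in an 11-point series for 17 hrs. Read-out was CCF4-AM beta-lactamase FRET (460/530 nm emissions), with CellTiter-Glo viability in the same wells.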

[3] = 10-beta competent E. coli microbial cell viability qHTS against the NCATS CANVASS Library (AID 1347376)
How it was run: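 10-beta competent E. coli (0.2 OD) were exposed overnight at 37C to compounds in an 11-point series. Viability was read as ATP-dependent BacTiter-Glo luminescence after 20 min at room temperature.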

[4] = DH5-alpha competent E. coli microbial cell viability qHTS against the NCATS CANVASS Library (AID 1347377); conditions: outcome: at 46.1 µM (top of the series)
How it was run: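 DH5-alpha E. coli suspension was exposed to an 11-point compound series overnight at 37 °C. Viable cells quantified by ATP luminescence (BacTiter-Glo) after 20 min at room temperature.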

[5] = qHTS for H2AX Agonists against the NCATS CANVASS Library (AID 1347378)
How it was run: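 TR-FRET readout (ex 320 nm, em 665/620 nm ratio) of phospho-H2AX (S139) in CHO-K1 lysates. Cells treated 3 hr at 37C with compound titration, 0.76% DMSO; lysis 30 min, antibody detection 24 hr at RT.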

[6] = qHTS for Inflammasome Signaling Inhibitors: IL-1-beta AlphaLISA screen against the NCATS CANVASS Library (AID 1347379); conditions: outcome: at 57.5 µM (top of the series)
How it was run: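 THP-1 cells pretreated 1 hr with compound (up to 57.5 uM final), then stimulated with LPS (250 ng/mL final) and ATP (1.25 mM final). Secreted IL-1B measured by AlphaLISA after 16 hr; glyburide as positive control.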

[7] = qHTS for Antimalaria activity screened against the NCATS CANVASS Library (AID 1347380)
How it was run: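 Red blood cells infected with P. falciparum Dd2 (2.5% hematocrit final, 0.3% parasitemia) were exposed to compounds in an 11-point qHTS series for 72 hr at 37C under 5% O2 and 5% CO2. Lysis buffer with SYBR Green was then added for 18 hr, and fluorescence was read at 485/535 nm.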

[8] = Inflammasome Signaling qHTS Counterscreen: IL-1-beta AlphaLISA counterscreen against the NCATS CANVASS Library (AID 1347381)
How it was run: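 Cell-free interference check: compounds added to medium spiked with 4 pg purified IL-1β. Anti-IL-1β acceptor beads (6 ug/mL) with 0.6 nM biotinylated antibody added for 1 h at RT, then streptavidin donor beads (24 ug/mL) for 30 min in the dark. AlphaLISA read at 680/615 nm.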

[9] = Cytotoxicity qHTS for assessment of Hepg2 cells membrane integrity screened against the NCATS CANVASS Library (AID 1347387)
How it was run: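 HepG2 cells (2000/well) attached overnight, then exposed 5 hr at 37C to compounds in an 11-point series (0.59 nM - 46 uM final). LDH release from damaged membranes read fluorometrically (CytoTox-ONE; 560/590 nm) after 10 min at room temperature.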

[10] = qHTS for Activators of p53 Stress Response Pathway screened against the NCATS CANVASS Library (AID 1347388)
How it was run: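 p53RE-bla HCT-116 cells (4000/well) were plated 5 h at 37C, exposed to compounds for 16 h at 37C over an 11-point concentration series, then loaded with CCF4 for 2 h at room temperature; 460/530 nm emission ratio read.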

[11] = qHTS assay for small molecule disruptors of mitochondrial membrane potential screened against the NCATS CANVASS Library (AID 1347389)
How it was run: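 HepG2 cells (2,000/well) plated overnight, then exposed to compounds in 11-point qHTS series for 1 h at 37C before 30 min Mito-MPS dye; depolarization read as fall in red aggregate (590 nm) to green monomer (535 nm) fluorescence.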

[12] = Secretion counterscreen for inhibitors of the SERCaMP assay screened against the NCATS CANVASS Library (AID 1347390)
How it was run: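 Luminescence from constitutively secreted GLuc in SH-SY5Y-GLuc STOP cells, read after coelenterazine addition, served as read-out. Compounds tested 0.001 - 77 uM for 20 h at 37C; Brefeldin A as positive control.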

[13] = qHTS for activators of Nrf2/ARE signaling pathway screened against the NCATS CANVASS Library (AID 1347391)
How it was run: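 ARE-bla HepG2 beta-lactamase reporter cells exposed to compounds for 16 h at 37C; CCF4 substrate 2 h, fluorescence at ex 405 nm, em 460/530 nm. Viability by CellTiter-Glo luminescence.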

[14] = qHTS for activators of dead-cell proteases activity screened against the NCATS CANVASS Library (AID 1347392)
How it was run: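 HepG2 cells (2000/well) attached 18 h at 37C, then exposed 5 h to compounds (11-point qHTS). Dead-cell protease activity read as luminescence from cell-impermeant AAF-aminoluciferin substrate after 15 min at room temperature.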

[15] = qHTS for inhibitors of ER calcium dysfunction: SERCaMP assay screened against the NCATS CANVASS Library (AID 1347393)
How it was run: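 qHTS in SH-SY5Y reporter cells: 16 h compound pretreatment, 4 h thapsigargin, then secreted Gaussia luciferase measured by luminescence.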

[16] = Vero-766 cells viability qHTS against the NCATS CANVASS Library: Counterscreen for Zika virus inhibition assay (AID 1347394)
How it was run: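 CellTiter-Glo luminescence, lower signal indicating cytotoxicity. Vero 766 cells without Zika virus, 1000 cells/well, plated overnight, then treated 72 h at 37C across an 11-point series.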

[17] = qHTS for inhibitors of Wild type Zika virus screened against the NCATS CANVASS Library (AID 1347396)
How it was run: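 Vero 766 cells, 1000/well, o/n attach; cpds pin-transferred (11-pt qHTS); WT Zika added; 72 h, 37C, 5% CO2; CellTiter Glo lumi. Uninfected + vehicle = 100% inhibition.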

[18] = Viability qHTS for inhibitors of the SERCaMP assay screened against the NCATS CANVASS Library (AID 1347400)
How it was run: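 SH-SY5Y-GLuc SERCaMP MJH297-derived cells, 1000/well, plated 4 h, then exposed to compounds in an 11-point qHTS series for 48 h at 37C. Viability read as CellTiter-Glo luminescence.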

[19] = Redox Reaction Profiling qHTS: Assay Interference Panel against the NCATS CANVASS Library (AID 1347401)
How it was run: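 Resazurin (5 uM) conversion to resorufin measured with 200 uM DTT in 50 mM HEPES pH 7.3, 50 mM NaCl. Compounds tested in 11-point qHTS series. Fluorescence (ex 525/em 598 nm) read before and after 15 min dark incubation.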

[20] = qHTS for inhibitors of Rabies Virus screened against the NCATS CANVASS Library (AID 1347402; calls by dose curve)

Measured: outcome

NCCc1c[nH]c2ccccc12
inactive: all assays above

NCCc1c[nH]c2ccc(O)cc12
inactive: all assays above
